# Experimental data as given in PubChem BioAssay AID743279 (National Center for Advancing Translational Sciences (NCATS), 2014).
# Screen size: about 360,000 compounds; about 17,000 (4.7%) were called active. Another 5% or so got no clear call; they are omitted. Rule as the data show it: active = activity change below about -50%; inconclusive = mostly about -30% to -49%; inactive = weaker than that. This excerpt belongs to a sample that is enriched for actives.
# Experiment: qHTS for Inhibitors of Inflammasome Signaling: IL-1-beta AlphaLISA Primary Screen
# Conditions: THP-1 LPS/ATP IL-1B secretion, 16 h; at 57.5 µM, stronger effect = lower value
# In short: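 THP-1 cells pretreated 1 hr with compounds (up to 57.5 uM final), then stimulated with LPS (250 ng/mL final) plus ATP (1.25 mM final); secreted IL-1B measured by AlphaLISA after 16 hr, decreased signal indicating inhibition.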
# % is scaled to controls: 0 for no effect and ±100 for the full control effect.
row,Compound,activity change
1,O=C(C[C@H]1CC[C@@H](NC(=O)c2ccncc2)[C@@H](CO)O1)NCC1CC1,0.19% (inactive)
2,Cc1cc(C)c2nc(N(CCN(C)C)C(=O)/C=C/c3cccs3)sc2c1,16.5% (inactive)
3,C[C@H](NC(=O)[C@@H]1CCCN1C(=O)[C@@H]1CCCN1C(=O)c1ccccc1)c1ccccc1,9.38% (inactive)
4,COC(=O)c1cccc(N2C(=O)C3C4C=CC(CC4)C3C2=O)c1 (stereo unspecified),15.7% (inactive)
5,COc1ccc(C(CNC(=O)CSc2ccccc2)N2CCOCC2)cc1 (stereo unspecified),0% (inactive)
6,CCc1nc(C)cn1S(=O)(=O)c1cc([N+](=O)[O-])ccc1Cl,-82.5% (active)
7,COc1cc(CC(=O)NCc2cccs2)cc(OC)c1OC,0% (inactive)
8,O=S(=O)(Nc1ccc2[nH]ncc2c1)c1ccccc1Cl,-6.19% (inactive)
9,CN1CCN(C2Cc3ccc(Cl)cc3Sc3ccc(F)cc32)CC1 (stereo unspecified),-63.5% (active)
10,CC(=O)Nc1ccc(CNc2nc(NCCN(C)C)nc3cc(-c4ccccc4)sc23)cc1,-108% (active)
11,O=C(O)C(=Cc1ccc([N+](=O)[O-])cc1)CCc1ccccc1,0.991% (inactive)
12,CCC(=O)Nc1ccc(Nc2nc(Cl)nc(Nc3ccc(NC(=O)CC)cc3)n2)cc1,-8.11% (inactive)
13,COc1ccc(NC(=O)C2(C)Cc3c(-c4ccc(C(N)=O)cc4)ccnc3O2)cc1 (stereo unspecified),0% (inactive)
14,COc1ccc(C2SCCN2S(=O)(=O)c2ccccc2)cc1OC (stereo unspecified),-9.4% (inactive)
15,CCOC(=O)C1=CC[C@@H](c2ccccc2)N(S(=O)(=O)c2ccc(C)cc2)[C@H]1c1ccc(CC)cc1,52.6% (inactive)
16,Cc1ccc(C(=O)Nc2c(-c3ccccc3)[nH][nH]c2=O)cc1,0% (inactive)
17,CC(=O)NC(Cc1c[nH]c2ccccc12)C(=O)O (stereo unspecified),35% (inactive)
18,CC(C)C[C@@H](CO)N1CCN(Cc2ccc(O)cc2)CCC1=O,0% (inactive)
19,Cc1cc2oc(=O)cc(CN3CCN(Cc4ccccc4)CC3)c2cc1C,1.1% (inactive)
20,COc1ccc(CCNC(=O)c2ccc(NC(=O)CC3SC(N4CCCCC4)=NC3=O)cc2)cc1OC (stereo unspecified),-53.6% (active)
21,CCCCCNC(=O)C1C(=O)Nc2ccccc2C(=O)N1C(C)(C)C (stereo unspecified),6.47% (inactive)
22,CCOC(=O)C=Cc1ccc(C(=O)OCC)[nH]1,12.1% (inactive)
23,Cc1ccc(C(CNC(=O)Nc2cccc(C)c2)N2CCN(C)CC2)cc1 (stereo unspecified),-20.1% (inactive)

row,Compound,activity change
1,COc1cc(/C=N/n2c(C)n[nH]c2=S)ccc1OCc1ccccc1,20.1% (inactive)
2,CC(C)CCC(=O)Nc1cc(S(=O)(=O)N2CCOCC2)ccc1N1CCCC1,-21.6% (inactive)
3,CCCNC(=O)c1cc(C2CCCCN2C(=O)OC)on1 (stereo unspecified),0% (inactive)
4,Cc1ccc(S(=O)(=O)N2CCC(C(=O)N3CCCCCCC3)CC2)cc1,-8.84% (inactive)
5,CSc1ccccc1-c1nnc(-c2ccc(Cl)cc2)o1,-6.95% (inactive)
6,C#Cc1ccc(NC(=O)C2(C)CCN2C(=O)Cc2ccc(-c3ccccc3)cc2)cc1 (stereo unspecified),-2.2% (inactive)
7,CC(=O)C1=C(O)C(=O)N(c2ccc(S(N)(=O)=O)cc2)C1c1ccccc1F (stereo unspecified),7.68% (inactive)
8,COc1ccc(C(=O)NCC[N+](C)(C)C)cc1,22.2% (inactive)
9,Cc1c(C(=O)N2CCCc3ccccc32)oc2ccccc12,3.03% (inactive)
10,NC(CSC1(c2ccccc2)c2ccccc2-c2ccccc21)C(=O)O (stereo unspecified),24.5% (inactive)
11,Cc1c(NC(=O)CSc2nnnn2-c2ccc(C(=O)O)cc2)c(=O)n(-c2ccccc2)n1C,22.1% (inactive)
12,Cn1c(=O)c2c(nc(OCc3cccnc3)n2Cc2ccccc2)n(C)c1=O,-9.43% (inactive)
13,C/C(=N\NC(=O)Cc1ccc(Cl)cc1)c1ccccn1,-103% (active)
14,COc1ccc2sc(-c3ccc(N(C)C)cc3)c(-c3ccc4cc[nH]c4c3)c2c1,-13.1% (inactive)
15,COCCNc1ccc(-c2n[nH]c(=O)c3ccccc23)cc1[N+](=O)[O-],20.3% (inactive)
16,CC(=O)c1cc(CN2CCC(n3nccc3NC(=O)c3ccccc3Cl)CC2)cs1,-15.4% (inactive)
17,Cc1cccc(OCC(=O)Nc2ccc(NC(=O)c3ccco3)c(C)c2)c1,-0.614% (inactive)
18,O=C(c1cccnc1)N(Cc1ccccc1)C(=O)c1cccnc1,33% (inactive)
19,O=C(COC(=O)/C=C/c1ccc(OC(F)F)cc1)NC1CCCCC1,17.5% (inactive)
20,CN(CC(=O)Nc1ccc(Cl)cc1)C(=O)CNC(=O)c1ccc2ccccc2c1,-102% (active)
21,CCN1C(=O)C(CC(=O)Nc2cc(C)ccc2C)SC1=Nc1ccc(S(N)(=O)=O)cc1 (stereo unspecified),-5.39% (inactive)
22,COc1ccc(C(=O)NCC2CCCO2)cc1S(=O)(=O)NCc1ccc(Cl)cc1 (stereo unspecified),-8.62% (inactive)
23,Cc1cc2cc3n(c2nn1)N=C(Cl)CC3,-81.1% (active)

row,Compound,activity change
1,Cc1nc(-c2ccc([N+](=O)[O-])cc2)c(-c2ccccc2)o1,-1.34% (inactive)
2,CCOc1cc2[nH]c(=S)n(Cc3ccc(C(=O)NCCOC)cc3)c(=O)c2cc1OCC,0% (inactive)
3,Cc1nc(CN2CCN(C(=O)CCc3nnc(Cc4c[nH]c5ccccc45)o3)CC2)cs1,21.5% (inactive)
4,O=C(CSc1ncn[nH]1)Nc1nc2c(F)c(F)c(F)cc2s1,-7.33% (inactive)
5,COc1cc(C#Cc2ccc3cc(CCCO)oc(=O)c3c2)cc(OC)c1,0% (inactive)
6,CC(C)(C)c1ccc(/C=C2\SC(=O)N=C2N)cc1,3.39% (inactive)
7,CCCNC(=O)C1CC(=O)N(c2ccc(OCc3ccccc3)cc2)C1 (stereo unspecified),18% (inactive)
8,O=C1NC[C@H](CCCCN2C[C@H](Cc3ccc(O)cc3)N(CCc3ccccc3)C(=O)C2=O)N(CCc2ccccc2)C1=O,4.59% (inactive)
9,O=C(Nc1ccccc1)c1nnsc1S(=O)(=O)c1ccc(Cl)cc1,-53.3% (active)
10,CC(=O)Nc1ccc(NC(=O)COc2ccc(-c3ccccc3)cc2)cc1,-15.4% (inactive)
11,O=C(NCC(O)c1nc2ccccc2[nH]1)c1ccc(Br)cc1 (stereo unspecified),1.41% (inactive)
12,Cc1cccc(NC(=O)CSc2nc3[nH]ncc3c(=O)[nH]2)c1,9.71% (inactive)
13,CCOC(=O)c1cc2cc3ccccc3cc2oc1=O,-12.5% (inactive)
14,CCOc1ccccc1-c1cc(C(=O)N/N=C(\C)c2cccnc2)c2ccccc2n1,6.38% (inactive)
15,COC(=O)c1ccc2nc(-c3cccc(Br)c3)c(Cc3ccc(OC)cc3C)n2c1,2.21% (inactive)
16,COc1cc(SC#N)ccc1N=Cc1c(C)[nH]n(-c2ccc(C)cc2)c1=O,-83.8% (active)
17,Cc1ccc(CN2CC(N3CCC(Cc4ccccc4)CC3)CS2(=O)=O)cc1 (stereo unspecified),-19.7% (inactive)
18,COCCNC(=O)CSc1nc2sccc2c(=O)n1-c1ccccc1,14% (inactive)
19,Cc1cc(O)ccc1-c1cc(C(=O)NCc2cc(C(F)(F)F)cc(C(F)(F)F)c2)[nH]n1,-53.4% (active)
20,CC/C(=C\c1ccc(Cl)cc1)c1ccncc1,3.7% (inactive)
21,Cc1ccc(-c2noc(CSc3nnc(-c4cccs4)n3C)n2)cc1,34.2% (inactive)
22,CC1CCN(CC(O)COc2ccc(C(=O)c3ccccc3)cc2)CC1 (stereo unspecified),-22.3% (inactive)
23,COc1ccc(-c2ccc(CNCCCN3CCOCC3)o2)cc1Cl,-66% (active)

row,Compound,activity change
1,COc1ccc(CN2C(=O)C(CC(=O)NCCCCc3ccccc3)CC(C(=O)N3CCOCC3)=C2C)cc1 (stereo unspecified),-11% (inactive)
2,N#C/C(=C/c1cccc([N+](=O)[O-])c1)c1nnc2n1CCCCC2,-112% (active)
3,CCOC(=O)c1nnn(-c2nc(OC)nc(N(C)C)n2)c1-c1ccccc1,44.9% (inactive)
4,O=C1CCCC2=C1C(c1cccs1)CC(=O)N2c1ccc(F)cc1 (stereo unspecified),20.1% (inactive)
5,CCN(CC)C(=O)C(C)N1c2cccc3cccc(c23)S1(=O)=O (stereo unspecified),13.2% (inactive)
6,CCC(NC(=O)C1CCCC1)c1ccc(C)cc1 (stereo unspecified),31.4% (inactive)
7,CC(=O)N/C(=C\c1ccc(F)cc1)C(=O)NC(Cc1ccccc1)C(=O)O (stereo unspecified),41.6% (inactive)
8,COc1ccc(C(=O)N2CCCCC2c2cc(C(=O)Nc3ccc(F)c(Cl)c3)no2)cc1 (stereo unspecified),-4.59% (inactive)
9,O=C1c2ccccc2C(=O)c2c1cccc2N1CCN(CCO)CC1,-59.1% (active)
10,CCCCc1nc2ccccc2c(NC(=O)CN2CCN(C)CC2)c1CCC,-6.28% (inactive)
11,Cc1cc(OCCCCOc2ccc(C#N)cc2)ccc1[N+](=O)[O-],0% (inactive)
12,CS(=O)(=O)Nc1cccc(-c2cn3ccccc3n2)c1,-14% (inactive)
13,Cc1ccc(-c2nc3c(C)cc(Br)cn3c2Cc2ccccc2)cc1,58% (inactive)
14,COC(=O)C1NN=C(C(=O)c2ccc(Br)cc2)C1c1cccc(Br)c1 (stereo unspecified),19.6% (inactive)
15,Clc1cccc(N=C2NN=C(c3ccc4c(c3)OCCO4)CS2)c1,-71.7% (active)
16,C=C(C)COc1ccc(-c2ncncc2-c2ccc(OC)cc2)c(O)c1,-58.4% (active)
17,OC(c1ccccc1)c1nc(/C=C/c2ccc(C(F)(F)F)cc2)cs1 (stereo unspecified),15.3% (inactive)
18,CCc1nc2ccc(C(=O)NCc3ccc(OC)cc3)cn2c1N(CC)Cc1cccc(Br)c1,-70.8% (active)
19,CN1CCN(CCC(=O)N/N=C/C=C2\N(C)c3ccccc3C2(C)C)CC1,10.2% (inactive)
20,CC(C)c1ccc(-c2nn[nH]n2)cc1,-4.8% (inactive)
21,CC(C)(C)c1nc2ccccc2c(=O)n1N1C(=O)c2ccccc2C1=O,-1.36% (inactive)
22,CCN(CC)CCCC(C)n1c2nc(=O)[nH]c(=O)c-2nc2cc(Cl)ccc21 (stereo unspecified),-77.2% (active)
